From PubChem
FMDV antiviral = foot and mouth disease virus antiviral activity; FMDV antiviral cell-based qHTS; Potency, µM (doses to about 57.9 µM), for the others: top-dose activity change, negative = inhibition, most hits filed as inhibitors; actives 1.2% (n = 410,000); AID 1159524; calls by dose curve; tested in HEK293T cells; also: read-out not given here; potency is read from the fitted curve at half-maximal effect; % is scaled to controls: 0 for no effect and ±100 for the full control effect; nearly all actives have a fitted effect of over 45% in size
HCV inh = inhibitors of hepatitis C virus infection; Huh7.5.1 HCVcc-Cre infection, luciferase reporter, 44 h; Potency, µM (highest dose often 41.8 µM), inactives show at the highest dose activity change, negative = inhibition, actives largely listed as inhibitors; actives 3.4% (n = 340,000); AID 651820; active = well fitted inhibition curve with a large enough effect; inconclusive = small, poorly fitted or top-dose-only effect, or another doubt; inactive = no such curve, though single readings can be large or run the other way; also: potency is read from the fitted curve at half-maximal effect; % is scaled to controls: 0 for no effect and ±100 for the full control effect
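Cells seeded at 1,000/well and cultured 4 h, then compounds added followed by HCVcc-Cre virus (~0.5 moi). After 44 h further culture, luciferase substrate was added, plates held 15 min at room temperature, and luminescence read for 15 sec.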
Shiga toxin inh = Shiga toxin inhibition | inhibition, % at 38.7 µM | actives 9.2% (n = 290,000) | AID 2315 | Vero cells, Shiga toxin protein synthesis inhibition reporter; in the data active = inhibition mostly above about 28%, no sharp cut-off; inactive = mostly below about 43%; also: 0% is about no effect
MARV entry inh = inhibitors of Marburg virus binding or cell entry; Marburg virus pseudotyped entry inhibition, cell reporter; Potency, µM (highest dose often 37.8 µM), for inactives: at the top dose activity change, negative = inhibition, most hits filed as inhibitors; actives 1.8% (n = 300,000); calls by dose curve; tested in HEK293 cells; also: potency is read from the fitted curve at half-maximal effect; % is scaled to controls: 0 for no effect and ±100 for the full control effect
Cycloheximide cs = affects cycloheximide protein synthesis inhibition readout, counter-screen; AID 2314; max response, %; cell reporter, cycloheximide protein synthesis inhibition counterscreen; actives 12% (n = 300,000); in the data active = max response mostly above about 13%, no sharp cut-off; inactive = mostly below about 14%; also: read at 38.3 µM for the half of the compounds with a filed dose; 0% is about no effect
Lassa entry inh = inhibitors of Lassa virus binding or cell entry; Lassa virus pseudotype entry inhibition, cell reporter; actives 1.2% (n = 300,000); Potency, µM (top dose mostly 37.9 µM), for inactives: at the highest dose activity change, negative = inhibition, actives largely listed as inhibitors; AID 540256; calls by dose curve; tested in HEK293 cells; also: potency is read from the fitted curve at half-maximal effect; % is scaled to controls: 0 for no effect and ±100 for the full control effect; nearly all actives have a fitted effect of over 50% in size
Active calls of the source: *; ? = inconclusive; . = not tested or not shown; + = active, no number; [ ] = dose if it differs, or a comment. In the library only some 13% were active in any assay of this set; here they are far more common.

SMILES | FMDV antiviral | HCV inh | Shiga toxin inh | MARV entry inh | Cycloheximide cs | Lassa entry inh
CN1CCN(c2ccc(NC(=O)c3ccc(-c4ccc(Cl)cc4)o3)cc2)CC1 | -24.5% | ? | 38.6 | ? | 7.8 | ?
CC(C)[C@@H](CO)NC(=O)c1ccc2c3n(nc2c1)-c1ccc(Cl)cc1CO3 | 0.0% | -11.7% | 46.2* | . | 33.8* | .
Cc1ccc(/C=N/N=C/c2ccc(C)s2)s1 | 0.0% | ? | + | ? | 71.4* | ?
Cc1nnc(SCC(=O)Nc2ccc(-c3nc4ccccc4s3)cc2)s1 | 0.0% | 0.5% | 38.2* | ? | 65.0* | 10µM*
CCOC(=O)c1[nH]c(C)c(/C(O)=C2\C(=O)C(=O)N(CCN3CCOCC3)C2c2cccs2)c1C (stereo not drawn) | 7.6% | 8.8% | 14.6 | ? | 12.0 | ?
CCOc1cc(NC(=O)C2CC2)c(OCC)cc1NC(=O)c1ccccc1OCC | -29.3% | ? | -6.7 | 10µM* | -4.2 | ?
CCOCCCNC(=O)c1ccc(N(C)S(=O)(=O)c2ccc(OC)cc2)cc1 | 1.3% | -3.6% | -20.8 | 14.2% | -3.8 | -4.4%
CSc1ccc(NC(=O)Nc2ccccc2C(N)=O)cc1 | 7.7% | -2.5% | 74.4* | . | 67.4* | .
Cc1cc(/C=C2/SC(=O)NC2=O)c(C)n1-c1ccc(N2CCOCC2)cc1 | ? | 13.2% | 23.5 | ? | 8.2 | ?
CCc1cc2c(=O)n(CCCOC)c(SCC(=O)Nc3oc(C)c4c(C)n[nH]c(=O)c34)nc2s1 | 19.8% | -13.7% | . | 6.3%[46.1 µM] | . | 18.0%
CCc1noc(C)c1C(=O)Nc1cccc(S(=O)(=O)N(C)c2ccccc2)c1 | -28.3% | -26.8% | . | ? | . | 10.1%
CCC1(c2ccc(C)cc2)C(=O)NC(=S)NC1=O | -11.7% | . | . | . | . | .
Cc1cc(C)cc(N=C2NC(=O)/C(=C/c3cccs3)S2)c1 | -12.4% | 10.4% | 3.7 | 4.1% | -1.3 | -4.2%
ClCc1cc2ccccc2nc1Cl | 28.2µM* | ? | 8.7 | -5.7%[46.1 µM] | -1.5 | -15.9%
CC(C)C(=O)Nc1ccc(-c2nc3cccnc3o2)cc1 | -25.9% | ? | + | ? | 33.0* | ?
Cc1nn(-c2ccccc2)c(/N=C/c2ccccc2O)c1-c1ccccc1 | -1.1% | 2.6% | + | ? | 79.8* | ?
COc1ccc(CNCCC(c2ccc(OC)cc2)c2ccccc2OC)cc1 (stereo not drawn) | -5.7% | ? | -4.3 | ? | -3.3 | -15.2%[46.1 µM]
CC(CC(=O)Nc1nc2ccccc2[nH]1)n1ccnc1 (stereo not drawn) | 3.5% | 1.7% | -17.4 | 4.9% | 12.9 | 19.9%
COc1ccc2oc(-c3ccccc3[N+](=O)[O-])cc(=O)c2c1 | 17.3% | ? | 80.6* | -29.6%[46.1 µM] | 40.6* | .
COc1ccc(CNC(=O)[C@H](C)NC(=O)C2CCN(S(=O)(=O)c3ccc(F)cc3)CC2)cc1 | -1.0% | 0.2% | 11.6 | . | 2.2 | .
CC(C)(C)C1CCNC(=O)CC1 (stereo not drawn) | -24.3% | . | . | . | . | .
O=c1cc(-c2ccsc2)oc2ccccc12 | 54.7% | ? | . | . | . | .
Cc1ccc(S(=O)(=O)NNC(=O)c2ccc(F)cc2)cc1 | 24.7% | 14.7% | -4.8 | . | -2.7 | .
Cc1ccccc1CC(=O)Nc1ccc(C(=O)N2CCCC2)cc1 | 0.0% | -2.6% | 45.6 | . | 25.3* | .
C/C(=N\Nc1nccnc1Cl)c1ccc(Br)cc1 | 32.0% | 0.5% | 77.6* | . | 29.7* | .
SMILES | FMDV antiviral | HCV inh | Shiga toxin inh | MARV entry inh | Cycloheximide cs | Lassa entry inh
CCCc1cc(C(N)=O)c(NC(=O)c2ccoc2C)s1 | 13.5% | 7.08µM* | -2.7 | -21.5% | 8.0 | 13.8%
C/C(=N\Nc1nccnc1Cl)c1ccc(O)c(C)c1 | 24.5% | -5.5% | . | ? | 28.1* | ?
COc1ccc(NC(=O)c2ccccc2SC)c(OC)c1 | 5.4% | -27.3% | -5.2 | 14.2%[46.1 µM] | 0.3 | 16.4%[46.1 µM]
CCc1ccc2nc(N3CCC(C(=O)N4CCC5(CC4)OCCO5)CC3)sc2c1 | -11.3% | 11.2µM* | 130.6* | -25.8%[46.1 µM] | 58.2* | -26.4%[46.1 µM]
O=C(O)CCCNc1cc(N2CCC3(CC2)OCCO3)c2noc3c2c1C(=O)c1ccccc1-3 | . | . | 53.5* | -6.5% | 24.3* | .
CC1CCN(C(=O)COC(=O)c2ccc3c(c2)OCO3)CC1 | 38.7% | 4.4% | 82.4* | ? | 33.9* | ?
O=C(CSc1ncccn1)Nc1cc(Cl)ccc1[N+](=O)[O-] | 3.5% | 20.2% | 19.3 | -1.0%[14.2 µM] | 22.6* | -4.1%
COc1ccc(C(=O)c2c[nH]c(C(=O)NCCCN3CCOCC3)c2)cc1 | 0.1% | 18.0% | 10.7 | ? | -2.2 | ?
O=C(c1ccccc1)c1ccc(Oc2ncccn2)cc1 | 44.0% | -12.9% | 196.8 | 7.9% | 57.8* | -3.4%
CC(C)Oc1cccc(C(=O)C2CCCN(Cc3cccn3-c3ccccn3)C2)c1 (stereo not drawn) | 8.9% | -17.5% | -11.8 | ? | -6.7 | 11.2µM*
CN(C)C(=O)N1CCCC(C(=O)NCCc2ccccc2)C1 (stereo not drawn) | 0.0% | 16.3% | 95.1* | 14.1% | 26.0* | 7.9%
CC1=C(C(=O)OC2CCCCCCC2)C(c2cccc(O)c2)NC(=O)N1 (stereo not drawn) | ? | 8.6% | -5.3 | ? | -2.8 | 1.83µM*
Cc1cc(NC(=O)CSCC(=O)OCc2nnc(-c3ccccc3)o2)no1 | 43.0% | 15.6% | 29.5 | 2.3%[46.1 µM] | 15.9* | 17.7%[46.1 µM]
Cc1c(C(=O)NC2CCCCC2C)oc2ccccc12 (stereo not drawn) | 3.1% | -20.4% | -14.6 | -13.2%[46.1 µM] | -2.6 | -17.1%[46.1 µM]
COc1ccc(NC(=O)c2ccco2)c(NC(=O)c2ccc([N+](=O)[O-])cc2)c1 | ? | -14.0% | -2.5 | . | -1.7 | .
Cc1cc2ncn(/N=C/c3ccc4c(c3)OCO4)c2cc1C | 30.8% | -28.8% | 76.3* | 3.5%[46.1 µM] | 18.4* | -0.3%
c1ccc2c(c1)COc1c3cc4c(cc3nn1-2)OCO4 | -11.7% | . | . | . | . | .
COc1cc(/C=C/c2ccc3cccc(O)c3n2)cc(Br)c1OC | -27.0% | 11.2µM* | 163.7* | ? | 78.3* | -14.0%
CCc1cc(-c2ccc3c(c2)COc2c4ccccc4nn2-3)on1 | -54.4% | -10.9% | . | . | . | .
O=C(Nc1ccc2cn[nH]c2c1)c1ccc(Cl)c(S(=O)(=O)N2CCOCC2)c1 | -17.2% | 3.8% | 4.6 | ? | 45.5* | 13.1%
CSc1ccc(/C=C2\C(=N)N3N=C(CC(=O)N4CCOCC4)SC3=NC2=O)cc1 | 8.4% | 14.4% | -5.5 | . | -1.5 | .
O=C(c1ccc(O)cc1)c1ccc(C(=O)c2ccc(O)cc2)cc1 | 5.4% | 20.0% | 2.8 | ? | 6.8 | ?
CCN1CCc2c(sc(NC(=O)Cc3ccccc3)c2C(N)=O)C1 | ? | -13.6% | 11.9 | . | -0.1 | .
O=C(COc1ccccc1[N+](=O)[O-])N1CCN(S(=O)(=O)c2ccccc2)CC1 | -12.7% | 0.9% | 25.8 | -6.9%[46.1 µM] | 6.7 | 0.3%
CC(C)NC(=O)C1(C)Cc2c(-c3cccc(C(F)(F)F)c3)ccnc2O1 (stereo not drawn) | -22.4% | . | . | . | . | .
Cc1ccc(Nc2nc3nonc3[nH]c2=O)cc1 | 33.1% | 9.2% | 58.4* | -12.7% | 26.9* | -12.6%
